Measured values as given in the supplement of paper PMC10338343.
± gives the standard deviation.

tested on: MILI (PIWIL2) piRISC loaded with L1MC piRNA (26 nt); experiment: pre-steady-state target cleavage rate (min^-1); guide: L1MC piRNA 5'p-UAACUAAAUACUAUGCAAGCUGUAGG; MIWI and MILI are mouse PIWI proteins and EfPiwi is from a freshwater sponge; tags in brackets are library labels; higher = faster piRNA-guided slicing of the target; settings: auxiliary factor: 500 nM mouse GTSF1
How it was run: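 The pre-steady-state cleavage rate came from a burst-and-steady-state fit to pooled data from three Cleave-'n-Seq trials, in which uncleaved targets were sequenced and normalised to depth and to weakly complementary targets. Each reaction held 0.1 nM transcribed, DNA-blocked target RNA library and 1 nM active affinity-purified piRISC carrying one synthetic guide, with or without 500 nM GTSF1 partner protein, in HEPES–potassium acetate buffer at 33 °C for 0–8 or 0–960 min. k3 was capped at 0.0001 min^-1.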

Sequence	pre-steady-state target cleavage rate
UCCUGGAUGUCGAUGCAUAGCAUUUAGUUA	0.0232 ± 0.0085
UCCUCCUACAGCUUGCAUAGAAAUUAGUUA	0.0406 ± 0.0085
UCCUGGAUCAGCUUGCAUAGAAUUUACUUA	0.021 ± 0.0075
UCCUGGAUCAGCUUGCAAAGUAUUUUCAAA	0.00923 ± 0.0045
UCCUGGUACAGCUUGCAUUCUAUUUAGUUA	0.0335 ± 0.018
UCCUGGAUCAGCUUGCUAAGUAUUUAGAAA	0.0172 ± 0.006
UCCUCCUACAGCUACCAUAGUAUUUAGAAA	0.0576 ± 0.019
UCCUGGAUGUCGAAGCAUAGUAUUAAGUAA	0.0172 ± 0.0065
UCCUGGAUGUGCUUGCAUAGUAUUUUGUAA	0.00939 ± 0.0045
UCCUGCUACUGCUUGCAUAGUAUUUACUUA	0.082 ± 0.014
UCCUGGUACAGCUUGCAUAGUAAUUACUUA	0.00729 ± 0.0052
UCCUGGUACAGCUUGCAUAGUAAAUAGUAA	0.151 ± 0.045
UCCUGGAACAGCUUGCAUAGUUUUAAGUUA	0.0465 ± 0.009
UCCUCCUACAGCUUGCUAAGUAUUUAGUAA	0.0708 ± 0.013
UCCUGGAACAGGUUGCAUAGUAUUUACUUA	0.0532 ± 0.012
UCCUGCUACAGCUUGCAUGAGUAUUUAGUUA	0.0058 ± 0.0041
UCCUGGAUGUCGAACCAUAGAAAUUAGUUA	< 0.0001
UCCUGGAUGUCGAUGCAUAGUAAUUAGUAA	0.0439 ± 0.013
UCCUGGAUGUGCAACCAUAGUAUUUAGUUA	0.0128 ± 0.0042
UCCUGCUACAGCUUGCAUAGAUUUUUCAAA	0.0091 ± 0.0044
UCCUGGAUCAGCUACCAUAGUAUUUAGAAA	0.024 ± 0.0091
UCCUGGUACACGAUGCAUAGUAUUUAGUAA	0.186 ± 0.042
UCCUGGUACAGCUUGCAUAGUUUUUUGUUA	0.0564 ± 0.015
UCCUGGAACAGCUUGGAUACUAUUUAGUUA	0.0744 ± 0.017
